Source: PubChem BioAssay
KDM5B inh – Primary screen for KDM5B Histone Demethylases FDH-coupled qHTS | Potency, µM (highest dose often 57.7 µM), hits mostly inhibitors | KDM5B demethylase, FDH-coupled NADH fluorescence (FDH is formaldehyde dehydrogenase) | Lysine-specific demethylase 5B (Homo sapiens), Q9UGL1 | AID 1347165, 2019 | 2.6% of 220,000 active; active means well fitted inhibition curve with a large enough effect; inconclusive means small, poorly fitted or top-dose-only effect; inactive means no such curve, though single readings can be large or run the other way; further: nearly all actives have a fitted effect of over 70% in size
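qHTS format, multiple compound concentrations. Buffer 50 mM HEPES pH 7.5/0.01% Tween-20; 200 nM KDM5BΔAP final; 10 min compound preincubation; substrate-mix levels 12.5 µM peptide, 25 µM α-KG, 0.25 mM NAD⁺; 30 min RT; ΔRFU.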
IP6K1 inhibitor – Primary qHTS assay for small molecule inhibitors of Inositol hexaphosphate kinase 1 (IP6K1) | 0.81% of 140,000 active | IP6K1 kinase, ADP-Glo luminescence, 2 h; hits give low values | activity change, % (series mostly up to about 58 µM) | AID 1645851, 2021 | Inositol hexakisphosphate kinase 1 (Homo sapiens), Q92551; in the data active means activity change below about -25%
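ADP-Glo luminescence measures ADP made by human IP6K1 during a 2 h RT reaction with ATP/IP6 (mix at 1.3 mM/130 uM); top library doses 57.5 and 19.1 uM final.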
A number is an active result; i = inactive; ? = inconclusive; nt = no result shown. Compounds with a hit are over-represented: about 2.8% of the library has one in this group of screens.

SMILES	KDM5B inh	IP6K1 inhibitor
COC[C@@H]1CN(c2cnccn2)C[C@H]1C(=O)Nc1cccnc1	28µM	i
O=C(NC1CCCCC1)c1ccc2nnc(C3CCCC3)n2c1	nt	i
COc1cccc(C(=O)N2CCCC(c3nn(-c4ccc(F)cc4)c(=O)[nH]3)C2)c1 (stereo not drawn)	i	i
Cc1cn2nc(C(=O)NCC(C)c3ccccc3)cc2c(N2CCSCC2)n1 (stereo not drawn)	?	i
Cc1cc(=O)n(CC(=O)Nc2cc(F)ccc2F)c(N2CCc3ccccc3C2)n1	?	i
Cn1c([C@H]2CCN(Cc3ncc[nH]3)C2)nc2ccccc21	35µM	i
CC(C)NC(=O)c1ccccc1C(=O)c1ccc(F)cc1	i	nt
O=C(NCc1nnc2n1C(C(=O)NCc1cccnc1)CC2)Nc1cccnc1 (stereo not drawn)	i	i
CC(=O)N1CCC2(CC1)CN(C(=O)c1ccnc(N)c1)Cc1ccccc1O2	?	i
N#Cc1ccccc1CN1CCCc2ccccc21	i	nt
COc1ccc([C@H]2CN(C(=O)c3nc(N)nc4c3CCCC4)C[C@@H]2N)cc1	22µM	i
CC1(CCCCc2ccccc2)COc2ccc(C(=O)NCc3cnccn3)cc2N1 (stereo not drawn)	i	i
O=C1CCN(CC(O)C(F)(F)F)c2ccccc2CCN1Cc1ccccc1 (stereo not drawn)	nt	i
CC(C)c1noc(C2Cc3ccccc3N2C(=O)CCn2cnnn2)n1 (stereo not drawn)	?	i
COC[C@@H]1[C@H](C(=O)Nc2ccc(OC)nc2)CCC(=O)N1C	?	i
O=C(CSc1nc2cc(C34CC5CC(CC(C5)C3)C4)ccc2o1)c1ccccc1	i	nt
CN(C)CCNC(=O)Cc1c[nH]c2ncc(-c3ccccc3)cc12	35µM	i
CN(C)c1cccc(-c2cnc(Nc3ccncc3)c3c2CCO3)c1	28.2µM	i
CC(C)NC[C@H]1O[C@@H](CO)[C@@H](O)[C@H]1N1CCN(c2ccccn2)CC1	25.1µM	i
Cc1ccc(OC(C)C(=O)NC2CCCC2)c(C)c1 (stereo not drawn)	i	nt
COc1ccc(N2C(=O)CSC23CCN(C(=O)c2cccc(OC)c2)CC3)cc1	i	i
Cc1ccc(NC(=O)C(SC2CCCC2)c2ccccc2)cc1 (stereo not drawn)	i	nt
CCC1CCC(NC(=O)c2cccnc2)CC1 (stereo not drawn)	i	nt
COCCOC1CCOC2(CCN(C(=O)Cc3cccc(OC)c3)CC2)C1 (stereo not drawn)	i	i
Cc1ccoc1C(=O)N[C@@H]1CN(c2ncccn2)C[C@H]1CO	25.1µM	i
SMILES	KDM5B inh	IP6K1 inhibitor
CN(C)C[C@@H]1CN(c2ncccn2)C[C@H]1NC(=O)c1cc(F)ccc1Cl	32µM	i
O=C(Cc1ccc(F)cc1)NC1CCN(c2ccc3nnc(C4CC4)n3n2)CC1	nt	i
CN(C)C(=O)c1ccc2c(c1)n(Cc1ccc(F)cc1)c(=O)c1ccnn12	28µM	i
O=C(CSc1nnc(N2CCOCC2)n1-c1cccc(F)c1)Nc1ccc(SC(F)F)cc1	i	nt
O=C(c1scc2c1OCCO2)N1CCC2(CC1)c1ccccc1CC2O (stereo not drawn)	i	i
COc1cc(O)c2c(c1)C1=CC(O)C(O)CC1(C)OC2=O (stereo not drawn)	nt	i
COc1cc(-c2ccnc3nc(Cc4cc(F)cc(F)c4)nn23)cc(OC)c1OC	16µM	i
CCOC(=O)C1CCCN(C(=O)c2cn3cc(-c4ccc(C(F)(F)F)cc4)sc3n2)C1 (stereo not drawn)	nt	i
O=C(c1ccccc1)N1CCC2(CC1)C(=O)Nc1ccccc12	i	i
COc1cccc(-c2ncc3c(n2)OCCN(c2ccccc2)C3=O)c1OC	i	i
COc1ccc2[nH]c(C(=O)NCC(=O)N3CCCCCNC(=O)CC3c3ccccc3)cc2c1 (stereo not drawn)	28µM	i
Cc1cccc(C(=O)N2CCC(Cc3nncn3CC3CC3)CC2)c1	i	i
Cc1nc2scc(CC(=O)NCC(C)C)n2c(=O)c1-c1cc(C)n(-c2cccc(Cl)c2)n1	?	i
COC(=O)CNC(=O)c1nc(C(C)(C)C)c2cnccn12	112µM	i
CCN1C(=O)C2CC3(CCN(C(=O)Cn4c(=O)oc5ccccc54)CC3)CN2C1=O (stereo not drawn)	i	i
Cn1c(=O)c2c(ncn2CCCOc2ccc(C#N)cc2)n(C)c1=O	i	nt
CCc1ccc2c(c1)-c1ccccc1S(=O)(=O)N2CC(=O)N(CC)CC	i	nt
CN1C(=O)CCCCC1C(=O)NCc1ccccc1 (stereo not drawn)	i	i
Cc1nnc2n1CCC(NC(=O)c1ccc3cc[nH]c3c1)CC2 (stereo not drawn)	28µM	i
COc1ccc(S(=O)(=O)Nc2cc(C)cc(C)c2)c2cccnc12	i	nt
CCc1ccc(NCc2cc3ccc(OC)cc3n(CC(=O)Nc3ccccc3C)c2=O)cc1	i	i
O=C(NC1CCOC2(CCOCC2)C1)c1ccc(-c2cnco2)cc1 (stereo not drawn)	i	i
NC(N)=Nc1nc(=O)c2ccccc2s1	i	nt
COc1ccccc1CNC(=O)C[C@@H]1c2nc(-c3cccnc3)sc2C[C@@H]2[C@](C)(CO)[C@H](O)CC[C@]21C	25.1µM	i
Cn1cc(-c2nc(N3CCOCC3)cc3c2CN(c2ccccc2)C3=O)cn1	20µM	i
SMILES	KDM5B inh	IP6K1 inhibitor
O=C(Nc1ccccc1)N1C[C@@H]2C[C@H](C1)c1ccc(-c3cccc(C(F)(F)F)c3)c(=O)n1C2	31.6µM	i
CCCc1cc(C(=O)N2CCC(=O)N(CC3CC3)C(C(C)C)C2)n[nH]1 (stereo not drawn)	i	i
CC(C)C(=O)N[C@H]1C[C@@H](Cc2cc(CN3CCOCC3)on2)C1(C)C	i	i
Cc1ccccc1NC(=O)CCNc1c(-c2ccc(F)cc2)nc2cnccn12	25µM	i
CC(C)(CC(=O)O)CC(=O)N1C[C@@H]2C[C@H](C1)c1ccc(-c3cccc(C(F)(F)F)c3)c(=O)n1C2	28.2µM	i
COc1ccc(C(=O)Oc2cccc(C)c2C)cc1I	i	nt
Cc1cc(C(=O)N2CCCC3(CNS(=O)(=O)c4cccnc4O3)C2)no1 (stereo not drawn)	i	i
Cn1cc(S(=O)(=O)N2CCN(Cc3ccccc3F)CC2)c(=O)n(C)c1=O	i	nt
Cc1ccccc1-c1cnc2[nH]cc(CC(=O)NCCN(C)C)c2c1	35µM	i
Cc1cc(NC(=O)C2CCN(c3cc(C(F)(F)F)ncn3)CC2)ccc1Br	28µM	i
O=C(NC1CCCC1)c1ccc2nnc(-c3cncc(Cl)c3)n2c1	100µM	i
Cc1cc(C(C)(C)C)cc(C)c1S(=O)(=O)N1CCN(Cn2ncc3ccccc3c2=O)CC1	i	nt
CCN(CC)S(=O)(=O)c1ccc2c(c1)nc(SCC(=O)Nc1ccc(F)c(F)c1)n2CC	i	nt
Cc1cc(C)n2nc(C(=O)N3CCC4(CC3)C(=O)Nc3ccccc34)cc2n1	28µM	i
NC(=O)Cn1ccc2cc(OCC3CCN(C(=O)C4CC4)CC3)cnc21	35µM	i
CNS(=O)(=O)CCNc1nc(-c2ccccn2)nc2c1c(C)nn2C	22.4µM	i
N#CC1CCN(C(=O)c2cc(-c3ccc(Cl)cc3)c3nncn3n2)CC1	nt	i
